Compounds with a hit are over-represented: about 12% of the library has one in this group of screens.
JMJD2A Tudor: qHTS Assay for Inhibitors of JMJD2A-Tudor Domain; AlphaScreen JMJD2A-Tudor / H3K4me3 peptide binding; Potency, µM (doses to about 114 µM), hits mostly inhibitors; 390,000 compounds, 4.4% hits; further: nearly all actives have a fitted effect of over 50% in size
HP1b binding inh: HTS for Inhibitors of HP1-beta Chromodomain Interactions with Methylated Histone Tails. Chromobox protein homolog 1 (Homo sapiens), P83916. Potency, µM (highest dose often 114 µM), hits mostly inhibitors. AlphaScreen HP1-beta / biotin-H3K9me3 peptide binding. 390,000 compounds, 0.56% hits; further: nearly all actives have a fitted effect of over 70% in size
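HP1-beta protein (50 nM final) preincubated 30 min at room temperature with biotinylated H3(1-18)K9me3 peptide (50 nM) in PBS pH 7.4, 0.01% Tween-20, then compound added for 30 min. AlphaScreen streptavidin donor/nickel chelate acceptor beads (10 ug/mL final), 30 min dark, luminescence read.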
PLK1 PBD block: qHTS for Inhibitors of PLK1-PDB (polo-like kinase 1 - polo-box domain): Primary Screen | 360,000 compounds, 2.8% hits | Plk1 PBD binding of FITC phosphopeptide, fluorescence polarization | Serine/threonine-protein kinase PLK1 (Homo sapiens), P53350 | Potency, µM, actives largely listed as inhibitors; further: series mostly up to about 57 µM; nearly all actives have a fitted effect of over 65% in size
G9a inh: qHTS Assay for Inhibitors of Histone Lysine Methyltransferase G9a; Histone-lysine N-methyltransferase EHMT2 (Homo sapiens), Q96KQ7; G9a H3K9 monomethylation, AlphaScreen, 2 h; Potency, µM (highest dose often 102 µM), actives largely listed as inhibitors; 350,000 compounds, 8.8% hits; further: nearly all actives have a fitted effect of over 75% in size
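Readings reflect AlphaScreen signal from monomethyl-H3K9 antibody detection. HMT at 20 nM; substrate b-H3K9 500 nM; cofactor SAM 20 uM; 2 h RT reaction; compounds tested as titrations in qHTS with 15 min preincubation.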
BAZ2B block: qHTS Assay for Inhibitors of BAZ2B | AlphaScreen BAZ2B-H3K14Ac peptide displacement | Bromodomain adjacent to zinc finger domain protein 2B (Homo sapiens), Q9UIF8 | 360,000 compounds, 4.4% hits | Potency, µM (series often up to 114 µM), actives largely listed as inhibitors; further: nearly all actives have a fitted effect of over 60% in size
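In this displacement format the biotinylated H3(5-23) peptide acetylated at Lys14 serves as ligand at 50 nM, with BAZ2B at 50 nM in PBS pH 7.4 containing 0.01% Tween-20. Donor and acceptor beads are 10 ug/mL final.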
PI5P4K alpha inh: qHTS for Inhibitors of phosphatidylinositol 5-phosphate 4-kinase (PI5P4K). AID 652105, 2013. max response, %. 330,000 compounds, 1.2% hits. PI5P4Kalpha enzyme, ADP-Glo luminescence, 60 min; stronger effect = lower value. Phosphatidylinositol 5-phosphate 4-kinase type-2 alpha (Homo sapiens), P48426; active means max response of -50% or lower; inconclusive means between -30% and -50%; inactive means -30% or higher; further: value at the top dose of about 77 µM
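ADP-Glo luminescence end-point after a 60 min room-temperature kinase reaction. PI5P4Kalpha and substrate in HEPES pH 7.4 buffer with EGTA, 0.1% CHAPS and 5% DMSO; ATP at 5 microM final.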
Numbers stand for hits; . = inactive; ? = inconclusive; / = no result shown; [ ] = another dose, or the depositor's remark. Unless noted, the call rests on the fitted dose curve; in most records, active means well fitted curve in the direction sought with a large enough effect; inconclusive means small, poorly fitted or top-dose-only effect, or another doubt; inactive means no such curve, though single readings can be large; an effect the other way counts as inactive or inconclusive.

SMILES	JMJD2A Tudor	HP1b binding inh	PLK1 PBD block	G9a inh	BAZ2B block	PI5P4K alpha inh
CCN(CC)CCNc1ncnc2c1sc1nc(N3CCCC3)c3c(c12)CC(C)(C)OC3	?	?	.	?	45µM	.
COCCCn1[nH]c2c3c(ccc2c1=O)C(=O)c1ccccc1C3=O	.	.	.	7.08µM	?	.
O=C(O)c1cccc(NC(=O)c2cn(-c3ccccc3)nc2-c2ccncc2)c1	.	?	23.8µM	31.6µM	?	?
O=C(N/N=C\c1ccc(-c2ccccc2[N+](=O)[O-])o1)C1COc2ccccc2O1 (configuration not stated)	?	.	.	28µM	?	.
C#CCOCCOCCOCCNc1nc(N2CCOCC2)nc(N2CCN(C(=O)CCCCCCCCCCNC(=O)[C@H](CO)n3cc(CCCSC)nn3)CC2)n1	.	.	.	.[2.33 µM]	.	.
Cn1c(CBr)c(C(=O)c2ccc([N+](=O)[O-])cc2)c(=O)n(C)c1=O	.	.	.	28.2µM	.	.
CN(Cc1ccccc1)C(=O)c1ccc(S(=O)(=O)N(C)c2ccccc2)cc1	.	.	.	/	/	.
CNC(=S)N(CCc1c(C)[nH]c2ccccc12)Cc1cccnc1	.	.	.	.	.	.
Cc1sc(N)nc1-c1cccs1	.	.	?	?	.	.
C#CCOCCOCCOCCNc1nc(N2CCN(C(=O)[C@H](CCCCN)n3cc(C(N)CC(C)C)nn3)CC2)nc(N2CCN(C(=O)[C@H](CCC(=O)O)n3cc(C(N)[C@H](C)CC)nn3)CC2)n1 (some centres not stated)	50.1µM	.	.	.	50.1µM	.
CCOc1ccc(C(=S)N2CCOCC2)cc1OC	.	.	?	?	.	.
CC1CCCCC1NC(=O)/C(C#N)=C/c1ccc2c(c1)OCCO2 (configuration not stated)	.	.	27µM	.	.	.
COc1ccc(/C=N/Nc2nc(-c3ccc(C)cc3)c(NC(C)=O)s2)cc1	56µM	?	.	10µM	?	.
COc1ccc(CNS(=O)(=O)c2ccc(-c3cc(C(F)(F)F)on3)s2)cc1OC	.	.	/	.	.	/
O=C(NCc1ccco1)c1ccc(Cn2cc([N+](=O)[O-])cn2)o1	.	.	.	.	.	/
Nc1nc2cc(S(=O)(=O)N3CCOCC3)ccc2o1	?	?	5.3µM	/	/	.
CC(C)C(=O)Nc1ccc(C(=O)N/N=C/c2cc(Br)cc(Br)c2O)cc1	?	.	.	/	7.9µM	.
C=CCc1cc(C)ccc1OCCOCCn1ccnc1	3.2µM	28µM	.	10µM	32µM	.
N#CC1(C#N)C2=C(CCCC2)NC(c2ccccc2)C1(C#N)C#N (configuration not stated)	/	/	/	18µM	50µM	/
O=C1C(Cl)=C(N2CCOCC2)C(=O)N1c1ccccc1Cl	.	.	.	.	.	/
COc1cc(/C=C2/C(=N)N3N=C(C(C)C)SC3=NC2=O)ccc1OS(=O)(=O)c1ccccc1	.	.	38µM	.	.	?
CCCCn1c(N)c(N(CCOC)C(=O)COC(=O)CNC(=O)c2ccc(Cl)c(Cl)c2)c(=O)[nH]c1=O	.	.	.	/	/	.
CCn1cc(Cl)c(C(=O)Nc2cccc(CN3CCOCC3)c2)n1	.	.	.	.	.	.
CCCCCC(=O)N(c1ccc(OCC)cc1)S(=O)(=O)c1ccc2c(c1)n(C)c(=O)n2C	.	.	/	.	.	/
Cc1ccc(S(=O)(=O)N2CCOCC2)cc1NC(=O)CSc1ncccn1	.	.	.	.	.	.
Nc1c(N=O)c(=O)[nH]c(=O)n1-c1ccccc1	50µM	.	.	/	/	.
Cc1ccccc1C(=O)N(Cc1cccs1)C1CCS(=O)(=O)C1 (configuration not stated)	.	.	.	.	.	.
Cc1ccc(C2C(/C=C3/SC(=S)NC3=O)=C(c3cccs3)Oc3ccccc32)cc1 (configuration not stated)	35µM	?	?	32µM	25µM	/
O=C(Cn1nnnc1CN1CCOCC1)N1CCC(c2cccc(Cl)c2)C1 (configuration not stated)	.	.	.	/	.	.
COc1ccc(NC(=O)c2c(Nc3ccccc3)sc(C(=O)c3ccc(F)cc3)c2N)cc1	44.7µM	.	.	?	?	.
